A selection: hits, their analogues and other compounds. The true share with any hit is near 11%.
NIH3T3 tox: kills NIH 3T3 cells; AID 1345082; actives 4.3% (n = 94,000); Potency, µM (top dose mostly 96.7 µM), without a hit: at the highest dose activity change, negative = cytotoxicity, actives largely listed as inhibitors; NIH 3T3 viability, CellTiter-Glo ATP luminescence, 48-72 h; note: % is set by controls: 0 for no effect and ±100 for the full control effect; nearly all actives have a fitted effect of over 55% in size
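ATP-dependent luminescence (CellTiter-Glo) served as the viability signal for NIH 3T3 cells treated with compound for 48 or 72 hr at 37 °C.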
hNpr1 antagonist: blocks ANP-stimulated signaling of human Npr1 receptor | HEK293 hNpr1 GloSensor cGMP, ANP-stimulated luminescence | Potency, µM (series often up to 46.3 µM), without a hit: at the highest dose activity change, negative = inhibition, usual class: inhibitors | P16066 | actives 1.6% (n = 76,000); calls by dose curve; note: % is set by controls: 0 for no effect and ±100 for the full control effect; nearly all actives have a fitted effect of over 60% in size
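HEK293 cells stably expressing human Npr1 and cGMP GloSensor pGS-40F, loaded 2 h with 2% GloSensor reagent, given compound 30 min at room temperature. Luminescence read before and 20 min after 0.1 nM hNppA.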
HEK cytotox: HEK 293 cell cytotoxicity. HEK 293 viability, ATP luminescence (CellTiter-Glo), 48-72 h. AID 1345083. Potency, µM (top dose mostly 115 µM), for inactives: top-dose activity change, negative = cytotoxicity, most hits filed as inhibitors. actives 6.6% (n = 94,000); note: % is set by controls: 0 for no effect and ±100 for the full control effect; nearly all actives have a fitted effect of over 60% in size
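Read-out: CellTiter-Glo ATP luminescence. Cells: HEK 293, 250 cells/well. Exposure: 48 or 72 hr, 37 degree Celsius.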
FLuc inh-1: blocks purified firefly luciferase enzyme activity; P08659; purified P. pyralis luciferase, luminescence, biochemical; Potency, µM (top dose mostly 115 µM), usual class: inhibitors; actives 2.5% (n = 76,000); AID 1347043; note: % is set by controls: 0 for no effect and ±100 for the full control effect; nearly all actives have a fitted effect of over 65% in size
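Luminescence read by CCD imaging after purified firefly luciferase (10nM final) was added to substrate buffer holding 10uM D-luciferin and 10uM ATP, pH 7.5, pre-dosed with compound.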
FLuc SDR -ATP: firefly luciferase binding stabilization, ATP absent; shares compounds with FLuc inh-1; Purified FLuc-C-HiBiT, Nano-Glo HiBiT luminescence, no ATP; Potency, µM (top dose mostly 32.7 µM), for inactives: top-dose activation (signal gain), actives largely listed as activators; actives 7.8% (n = 1,300); AID 1963318; note: nearly all actives have a fitted effect of over 55% in size
FLuc SDR ATP: stabilizes firefly luciferase with ATP present; AID 1963319; actives 8.7% (n = 1,300); Potency, µM (doses to about 32.7 µM), for inactives: at the highest dose activation (gain of signal), most hits filed as activators; purified FLuc-C-HiBiT + ATP, HiBiT complementation luminescence; shares compounds with FLuc inh-1;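 note: signal reports ligand binding via conformational change of the enzyme rather than luciferase catalysis; % of control where 0% means no effect; nearly all actives have a fitted effect of over 55% in size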
FLuc inh-2: inhibitors of firefly luciferase enzymatic activity. shares compounds with FLuc inh-1. purified FLuc-C-HiBiT enzyme, luciferin luminescence. Potency, µM (series often up to 32.7 µM), for the others: top-dose activity change, negative = inhibition, actives largely listed as inhibitors. actives 42% (n = 1,300). AID 1963320; note: % is set by controls: 0 for no effect and ±100 for the full control effect; nearly all actives have a fitted effect of over 70% in size
* hit, by the source's call; i = inactive; ? = inconclusive; . = not tested or not shown; [ ] = another dose, or the depositor's remark. Unless noted, calls come from the whole dose curve; as a rule, active = well fitted curve in the direction sought with a large enough effect; inconclusive = small, poorly fitted or top-dose-only effect, or another doubt; inactive = no such curve, though single readings can be large; an effect the other way counts as inactive or inconclusive. Potency is the fitted concentration of half-maximal effect.

SMILES | NIH3T3 tox | hNpr1 antagonist | HEK cytotox | FLuc inh-1 | FLuc SDR -ATP | FLuc SDR ATP | FLuc inh-2
Cc1c(NC(=O)c2cccc(Cl)c2Cl)cccc1-c1nc2ccccc2s1 | . | . | . | . | 17% | 12% | -18%
COc1cc(C(=O)NC2CCCN(c3cc(-c4ccc(F)cc4)[nH]n3)C2)cc(OC)c1OC (centres undefined) | ? | -10% | ? | 13µM* | 23% | 11% | ?
Cc1ccc2oc(=O)c(-c3nc(-c4cccs4)no3)cc2c1 | . | . | . | . | 14% | 13% | -14%
COc1ccc(-c2ccc3nc(-c4c(F)c(F)cc(F)c4F)oc3c2)c(OC)c1OC | -28% | 3% | ? | i | . | . | .
COc1ccc(CNC(=O)Cn2cccc2C(=O)c2ccccc2C)cc1 | . | . | . | . | 14% | 13% | -11%
CCOC(=O)N1CCc2c(sc(NCc3ccc(OCC)cc3)c2C(=O)Nc2ccc(OC)cc2OC)C1 | . | . | . | . | 13% | ? | 3.9µM*
O=C(NCc1ccoc1)c1ccc2nc(-c3ccc(F)cc3)cn2c1 | ? | -6% | ? | 5.6µM* | 20% | 15% | ?
Cc1ccc(NC(=O)c2ccc3c(c2)N(C)C2CCCN2C3=O)cc1F (centres undefined) | -15% | ? | ? | 1.3µM* | 15% | 4.4µM* | 8.8µM*
CN(C)c1cccc(C(=O)NC2CCN(c3cc(-c4ccc(Cl)cc4)[nH]n3)CC2)c1 | 32µM* | ? | ? | 7.1µM* | 12% | 9.9µM* | 6.2µM*
COc1ccc(C(=O)Nc2ccc([C@H]3OCC(=O)N[C@@H]3CO)cc2)cc1 | -6%[138 µM] | 1%[70.6 µM] | 1%[172 µM] | ? | . | . | .
Cc1ccc(/C=C/C(=O)N2CCC(c3nc4ccccc4o3)CC2)cc1 | . | . | . | . | 12% | ? | ?
Cc1cccc(N2CCN(C(=O)c3ccc4c(c3)C(O)CCCCCN4C)CC2)c1 (centres undefined) | ? | -13% | ? | i | . | . | .
O=C1NCCCCCCN(C(=O)Nc2ccc3c(c2)OCCO3)[C@H]2CCC[C@@H]12 | -17% | ? | -9% | 1.1µM* | ? | ? | 3.5µM*
Nc1nc2c([nH]c(=O)n2[C@H]2C[C@H](O)[C@@H](CO)O2)c(=O)[nH]1 | . | . | . | . | 11% | 8% | 7%
c1ccc(Nc2ncc(-c3cccnc3)c3c2OCC3)cc1 | . | . | . | . | 22%[65.7 µM] | ? | ?
O=C(c1ccc(Cl)cc1)N1CCCC(C(=O)N2CCC(c3nc4ccncc4[nH]3)C2)C1 (centres undefined) | -15% | . | -5% | . | . | . | .
C[C@@H]1C(=O)O[C@H]2[C@H]1CC[C@@]1(C)Cc3sc(Nc4cccnc4)nc3[C@@H](C)[C@H]21 | -22%[174 µM] | 16µM* | -5%[172 µM] | 0.79µM* | 1µM* | ? | 0.45µM*
CN(C)C(=O)c1cn2cc(-c3cccc(C(F)(F)F)c3)sc2n1 | -3%[138 µM] | . | -23%[172 µM] | . | . | . | .
COc1ccc(OCC(=O)Nc2cc(-c3nc4ccccc4s3)ccc2C)cc1 | . | . | . | . | 4% | 4% | ?
O=[S+]1([O-])NC2(CCN(Cc3ccncc3)CC2)CNc2ccccc21 | -23% | 5% | -3% | i | . | . | .
Cc1csc(NC(=O)c2nc3c(o2)CCN(Cc2ccccc2F)CC3)n1 | ? | -21%[70.6 µM] | ? | 4.5µM* | ? | 18%[49.3 µM] | ?
O=C(CN1C(=O)C2(CCCCC2)C1c1ccccc1)NC1CCCC1 (centres undefined) | -5% | . | 2% | . | . | . | .
Cc1ccc(-c2noc(-c3nc(Cc4ccccc4)no3)n2)cc1 | -21% | -5% | -23% | i | . | . | .
COc1ccc(NC(=O)NCC2CCC(=O)N(Cc3ccccc3)CC2)cc1F (centres undefined) | -33% | . | -15% | . | . | . | .
O=C(O)C1CCc2nc(N3CCN(C(=O)C4CCC4)CC3)sc2C1 (centres undefined) | ? | -1% | -1% | 6.3µM* | 13% | ? | 8.8µM*
SMILES | NIH3T3 tox | hNpr1 antagonist | HEK cytotox | FLuc inh-1 | FLuc SDR -ATP | FLuc SDR ATP | FLuc inh-2
O=C(C1CCCC1)N1CCC(C(=O)N2CCCC2c2nc3ccncc3[nH]2)CC1 (centres undefined) | -10% | . | -3% | . | . | . | .
CCCCNC(=O)C1CCN(C(=O)c2ncn3c2COC(c2ccccc2)C3)CC1 (centres undefined) | 2% | 2% | -2% | 7.1µM* | 14% | ? | ?
CC(C)C(=O)Nc1cc(-c2ccncc2)nn1C | -1%[138 µM] | . | -4%[172 µM] | . | . | . | .
COc1ccc(-c2nc3cc(C(=O)NCCCc4ccccc4)ccc3o2)cn1 | -23% | . | -28% | . | . | . | .
N#Cc1cccnc1N1CCCC(CO)(Cc2ccc(F)cc2F)C1 (centres undefined) | ? | -3% | ? | i | . | . | .
Cc1ccc(-c2cccc(COc3cnc4c(ccn4CC(=O)O)c3)c2)cc1C | . | . | . | . | 10%[49.3 µM] | 7%[49.3 µM] | ?
O=C1[C@@H]2C[C@@H](O)CN2C2(CN(Cc3ccccn3)C2)C(=O)N1Cc1ccccc1F | -4%[174 µM] | -1%[70.6 µM] | -3%[172 µM] | i | . | . | .
Cn1ccc2c(C(=O)NCCC(N)=O)nc(-c3cccc(CO)c3)cc21 | ? | 4%[70.6 µM] | i | i | . | . | .
COc1ccccc1Nc1ccnc(N2CCCC(C(=O)NC3CCOCC3)C2)n1 (centres undefined) | -28% | . | -25% | . | . | . | .
O=C1N(c2ccccc2)C[C@H]2CN(C3CCOCC3)CCN12 | i | 3%[70.6 µM] | i | i | . | . | .
CCN(CC)C(=O)N1CCOC(c2ccc3cc(OC)ccc3c2)C1 (centres undefined) | ? | 11µM* | ? | 1.6µM* | 30% | ? | 5.6µM*
O=C(NCC(F)(F)F)c1nc2sccn2c1-c1cccc(C(F)(F)F)c1 | ? | . | -29% | . | . | . | .
O=C(c1ccccc1)N1CCC(C(=O)N2CCC(N3CCCC3=O)CC2)CC1 | -2% | . | 5% | . | . | . | .
c1ccc(CCCN2CC[C@H](c3nnc(-c4ccccc4)o3)C2)cc1 | ? | -3%[70.6 µM] | ? | i | . | . | .
Cc1ccc(Cc2cn3cc(-c4ccccc4)nc3s2)cc1 | . | . | . | . | ? | ? | 0.44µM*
CSCC(=O)Nc1nc2c(s1)C[C@]1(C)CC[C@@H]3[C@H](OC(=O)[C@H]3C)[C@H]1[C@@H]2C | 100µM* | 7.1µM* | 35µM* | 0.89µM* | ? | ? | 4.5µM*
COc1cccc([S+](=O)([O-])N2CCC(N3C(=O)c4c(c(C)nn4-c4ccccc4)C3C)CC2)c1 (centres undefined) | -13% | . | -25% | . | . | . | .
Cc1c(NS(C)(=O)=O)cccc1-c1nc2ccccc2s1 | . | . | . | . | 29% | 21% | ?
COc1ccc(NC(=O)/C(C#N)=C/c2ccc(C)o2)cc1 | . | . | . | . | 22% | 17% | ?
COc1cccc(CNC(=O)c2cn3cc(-c4ccc(C(F)(F)F)cc4)sc3n2)c1 | -14% | . | -3% | . | . | . | .
OCC1CN(c2ncccn2)CC12CCN(Cc1ccc3[nH]ccc3c1)CC2 (centres undefined) | -8% | 1% | ? | i | . | . | .

Screening results (PubChem BioAssay)
